Data from the supplement of paper PMC6555819.

Assays:
Experiment in all cases: PBM binding z-score (relative to random genomic background probes); higher = stronger binding; sequences stand for … in GC…GCGATTGACAGCGTAGAATGAAGG
[1] = system: PPARg:RXRa DBDmut IVT, anti-RXR (DBD mutation: RXRa K156A/R161A, NR concentration 270 nM, RXRa partner concentration 90 nM)
In short: (§1)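 Regression normalization was applied to scanned fluorescence from custom Agilent 4×180K protein-binding microarrays. Before scanning, arrays were incubated 1 h with ligand-free nuclear receptor dimers, and binding was detected with antibodies against each partner (one per run). Binding z-scores use the random background probes as reference.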

[2] = system: PPARg:RXRa IVT, anti-PPARg (NR concentration 270 nM, RXRa partner concentration 90 nM)
In short: as §1

[3] = system: PPARg DBDmut:RXRa IVT, anti-PPARg (DBD mutation: PPARg1 K132A/R137A, NR concentration 270 nM, RXRa partner concentration 90 nM)
In short: as §1

[4] = system: PPARg DBDmut IVT, anti-PPARg (DBD mutation: PPARg1 K132A/R137A, NR concentration 270 nM)
In short: as §1

[5] = system: PPARg homodimer (NR concentration 180 nM)
In short: as §1

[6] = system: PXR:RXRa (NR concentration 270 nM, RXRa partner concentration 90 nM)
In short: as §1

[7] = system: PXR homodimer (NR concentration 270 nM)
In short: as §1

[8] = system: RARa:RXR (NR concentration 270 nM, RXRa partner concentration 90 nM)
In short: as §1

[9] = system: RARa homodimer (NR concentration 270 nM)
In short: as §1

[10] = system: RARb:RXRa (NR concentration 270 nM, RXRa partner concentration 90 nM)
In short: as §1

[11] = system: RARb homodimer (NR concentration 270 nM)
In short: as §1

[12] = system: RARg:RXRa (NR concentration 270 nM, RXRa partner concentration 90 nM)
In short: as §1

[13] = system: RARg homodimer (NR concentration 270 nM)
In short: as §1

[14] = system: RXRa DBDmut IVT, anti-RXR (DBD mutation: RXRa K156A/R161A, NR concentration 90 nM)
In short: as §1

[15] = system: RXRa homodimer (NR concentration 180 nM)
In short: as §1

[16] = system: THRa:RXRa (NR concentration 90 nM, RXRa partner concentration 90 nM)
In short: as §1

[17] = system: THRa homodimer (NR concentration 90 nM)
In short: as §1

[18] = system: VDR homodimer (NR concentration 270 nM)
In short: as §1

| Sequence | PBM binding z-score [1] | PBM binding z-score [2] | PBM binding z-score [3] | PBM binding z-score [4] | PBM binding z-score [5] | PBM binding z-score [6] | PBM binding z-score [7] | PBM binding z-score [8] | PBM binding z-score [9] | PBM binding z-score [10] | PBM binding z-score [11] | PBM binding z-score [12] | PBM binding z-score [13] | PBM binding z-score [14] | PBM binding z-score [15] | PBM binding z-score [16] | PBM binding z-score [17] | PBM binding z-score [18] |
| --- | --- | --- | --- | --- | --- | --- | --- | --- | --- | --- | --- | --- | --- | --- | --- | --- | --- | --- |
| TCTATTAGTTGAAGGGGAACCGACGAGTCCGTTT | 3 | 0.249 | 1.26 | 0.473 | 1.97 | 1.04 | 1.09 | 0.424 | 1.8 | 0.752 | 0.0488 | 0.44 | 0.17 | 2.05 | 0.673 | 0.226 | 0.565 | 1.61 |
| TCTATTAGTTGAAGGGCGACCGACGAGTCCGTTT | 2.51 | 0.299 | 0.865 | 1.2 | 0.852 | 0.655 | 0.886 | 0.0781 | 0.844 | 0.714 | 0.596 | 0.105 | -0.00665 | 1.84 | 0.439 | 0.0101 | 0.203 | 1.32 |
| GCGACTGGGGCATAAGCAGGTTACCATAACTTAA | 3.36 | 3.18 | -0.0704 | -1.04 | 0.497 | 0.0393 | -0.431 | 0.498 | -0.34 | 0.653 | 0.55 | 0.617 | 0.393 | 0.0117 | 0.39 | 0.914 | -0.368 | -0.246 |
| CCTGCTAGGTCAATGGTCAGCTATAGCAGCTCGC | 4.67 | 3.79 | -0.186 | -0.414 | 1.14 | 0.849 | -0.745 | 1.57 | -0.658 | 3.75 | 3.2 | 3.54 | 4.59 | 1.75 | 2.21 | 2.26 | 0.61 | 0.24 |
| CCAGACAGGTCAGAAGGTAACTCAGCCTCGATTA | 1.41 | 1.15 | -0.393 | -1.03 | 2.19 | 1.21 | 0.153 | 2.1 | 0.911 | 3.49 | 2.66 | 3.85 | 3.63 | 1.34 | 2.61 | 1.39 | 0.239 | 0.366 |
| ATCTCTAGGTAACCAAGTTCGGTGAATGCCGAAC | 3.09 | 2.93 | 1.06 | 1.09 | 0.509 | 0.501 | 0.469 | 0.415 | 0.268 | 0.571 | 0.477 | 0.289 | 0.0649 | 0.0543 | 0.189 | 0.968 | 0.803 | 1.13 |
| CCTACAGGGCCAAAAAGGTCATTGATGCCGATAA | -0.0995 | 0.938 | -1.38 | -1.06 | 2.94 | 5.28 | 4.66 | 5.28 | 1.42 | 4.26 | 4.52 | 4.75 | 4.56 | 1.26 | 5.08 | 3.21 | 0.419 | 3.43 |
| CCTGCTAGGTCAATGGTCACCTAAAGCAGCTCGC | 3.93 | 4.42 | 0.106 | -0.848 | 1.21 | 1.24 | -0.353 | 2.13 | -0.122 | 3.96 | 3.18 | 3.72 | 4.05 | 2.07 | 2.43 | 2.78 | 1.32 | 0.427 |
| TCTTGTAGATCAGCAGGTTAACAAAGCTGGCCAA | 1.62 | 0.747 | -0.763 | -0.365 | 0.0617 | 0.171 | -0.584 | 0.489 | -0.289 | 0.359 | 0.38 | 0.348 | -0.352 | 0.44 | 0.609 | 0.517 | -0.468 | -0.328 |
| CCTACTGGGCCACGAAGGGTCATTGATTCAGTGA | 4.42 | 5.28 | -0.0977 | -1.2 | 1.51 | 3.23 | 0.0111 | 3.46 | 0.673 | 2.82 | 3.41 | 2.96 | 2.73 | -0.323 | 2.86 | 3 | -0.121 | 1.53 |
| ACTTACGGTTCAACGAGGTTATAGCACGCGTATA | 0.149 | 0.712 | 1.36 | 1.61 | 1.64 | 4.06 | 6.85 | 3.55 | 0.973 | 1.59 | 1.54 | 2.25 | 1.14 | 3.49 | 3.22 | 3.06 | 0.878 | 5.32 |
| ACTAGTTGGTCAGCTGCGGTCACACACAATTCGG | 1.11 | 1.54 | 0.929 | 0.572 | 0.275 | 1.27 | 0.281 | 1.42 | 0.564 | 2.26 | 2.82 | 1.23 | 1.87 | 0.356 | 0.636 | 2.65 | 0.969 | 0.532 |
| CCGACTGGGGCAAAGATTACCATACTCAGTACGA | 4.42 | 3.1 | -0.00287 | -0.543 | 0.462 | -0.644 | -0.342 | -0.848 | -0.293 | 0.284 | -0.379 | 0.0799 | 0.405 | 0.314 | -0.0917 | -0.407 | -0.518 | -0.37 |
| GCTATTAGTTGAAAGGGCACCCGAATGATTCTCG | 0.791 | 0.951 | -0.101 | 0.368 | 1.05 | 0.72 | 0.405 | 1.28 | 0.468 | 1.72 | 1.78 | 1.18 | 1.03 | 1.06 | 1.43 | 0.64 | 0.229 | 0.843 |
| ACAGACAGGTGATGAAGATAACTCAGGCTATCAT | -0.0309 | 0.209 | 0.00107 | 0.948 | 0.0066 | -0.435 | 0.0307 | -0.227 | 0.47 | 0.0491 | 0.036 | 0.0914 | 0.567 | -0.415 | 0.164 | 0.061 | -0.111 | -0.302 |
